# The list is not random: actives were taken first. Their share in the collection is about 7.3%.
# SMN2 splice up – qHTS Assay for Enhancers of SMN2 Splice Variant Expression | HEK293 SMN2-luciferase splicing reporter, luminescence, 30-36 h | Potency, µM (doses to about 46.1 µM), without a hit: at the top dose activity change, positive = activation, actives largely listed as activators | hit rate 2.8% among 210,000; further: % of control where 0% means no effect; nearly all actives have a fitted effect of over 55% in size
#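 HEK293 cells carry an SMN2 […]–luciferase reporter in which exon 7 inclusion puts luciferase in frame. Cells were plated 10-12 h before compound addition, then incubated 30-36 h at 37C. ONE-Glo luminescence was read; sodium butyrate at 4.5 mM final served as control.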
# NPC1 prom act – qHTS Assay for NPC1 Promoter Activators; Huh7 NPC1 promoter luciferase reporter, 24 h; Potency, µM (series often up to 9.22 µM), for inactives: at the highest dose activation, hits mostly activators; hit rate 2.4% among 320,000; AID 485313, 2010; further: % of control where 0% means no effect; nearly all actives have a fitted effect of over 60% in size
#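 Compounds in DMSO were transferred onto Huh7 NPC1-luciferase reporter cells pre-incubated 2 h; after 24 h at 37 °C, Amplite reagent was dispensed and luminescence recorded 10 min later.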
# KinaseGlo FLuc – Counterscreen for Luciferase (Kinase-Glo TM) Inhibition. Luciferin 4-monooxygenase (Photuris pensylvanica), Q27757. Kinase-Glo luciferase, ATP luminescence, 8 min. Potency, µM (series often up to 38.3 µM), for inactives: at the top dose activity change, negative = inhibition, actives largely listed as inhibitors. hit rate 0.28% among 200,000. AID 1379, 2008; further: on the % scale 0 is the no-effect control and ±100 the full control effect; nearly all actives have a fitted effect of over 60% in size
#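 Substrate mix (final 50 mM imidazole pH 7.2, 50 mM KCl, 7 mM MgCl2, 10 uM ATP, 0.01% Tween 20, 0.05% BSA) plus pin-tool compound, then Kinase-Glo detection mix; 8 min ambient, luminescence read.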
# ELG1 genotox – qHTS screen for small molecules that induce genotoxicity in human embryonic kidney (HEK293T) cells expressing luciferase-tagged ELG1; HEK293T ELG1-luciferase reporter, luminescence, 16 h; Potency, µM (top dose mostly 46 µM), without a hit: top-dose activity change, positive = activation, most hits filed as activators; hit rate 1.3% among 330,000; further: % of control where 0% means no effect; nearly all actives have a fitted effect of over 60% in size
#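 Cells (2,000/well) expressing the ELG1-luciferase fusion are dosed by pin tool and kept 16 hr at 37 °C, 5% CO2. Signal comes from ONE-Glo luciferase reagent after 30 min at room temperature.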
# Rab9 promoter act – qHTS Assay for Rab9 Promoter Activators. AID 485297, 2010. Huh7 Rab9 promoter-luciferase reporter, luminescence, 24 h. Potency, µM (highest dose often 9.22 µM), inactives show top-dose activation, negative = inhibition, hits mostly activators. hit rate 2.8% among 320,000; further: % of control where 0% means no effect; nearly all actives have a fitted effect of over 60% in size
#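 Rab9 promoter-driven luciferase in stably transfected Huh7 cells; 1500 cells/well rested 2 h, exposed to compound in DMSO for 24 h at 37 °C, 5% CO2. Luminescence read 10 min after adding luciferase reagent at ambient temperature.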
# FLuc modulator – qHTS profiling assay for firefly luciferase inhibitor/activator using purifed enzyme and Km concentrations of substrates (counterscreen for miR-21 project); Luciferin 4-monooxygenase (Photinus pyralis), P08659; purified FLuc, Km substrates, luminescence inhibition; Potency, µM (top dose mostly 57.5 µM), inactives show at the highest dose activity change, negative = inhibition, most hits filed as inhibitors; hit rate 6.9% among 360,000;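 further: plate controls were vehicle for no effect and reference inhibitor for full effect; nearly all actives have a fitted effect of over 55% in size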
# Target sequence (P08659 whole entry, looked up): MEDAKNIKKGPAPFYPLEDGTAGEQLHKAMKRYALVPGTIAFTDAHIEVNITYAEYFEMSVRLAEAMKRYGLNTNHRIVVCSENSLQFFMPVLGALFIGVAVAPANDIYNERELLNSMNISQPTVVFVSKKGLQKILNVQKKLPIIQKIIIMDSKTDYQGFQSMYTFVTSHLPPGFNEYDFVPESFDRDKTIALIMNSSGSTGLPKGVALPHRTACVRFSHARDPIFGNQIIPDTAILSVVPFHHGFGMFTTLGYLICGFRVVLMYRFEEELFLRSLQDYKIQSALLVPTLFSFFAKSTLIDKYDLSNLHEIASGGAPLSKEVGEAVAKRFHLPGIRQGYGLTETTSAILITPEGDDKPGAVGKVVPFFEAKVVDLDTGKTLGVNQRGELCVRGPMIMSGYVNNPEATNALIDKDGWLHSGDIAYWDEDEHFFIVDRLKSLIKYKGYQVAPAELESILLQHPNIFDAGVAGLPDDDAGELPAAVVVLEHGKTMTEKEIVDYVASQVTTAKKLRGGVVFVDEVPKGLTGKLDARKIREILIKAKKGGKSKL
#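 Purified P. pyralis luciferase, 10 nM final, with Km-level 10 uM D-luciferin and 10 uM ATP in 50 mM Tris acetate pH 7.5, 10 mM Mg acetate, 0.01% Tween-20, 0.05% BSA; 6-point qHTS titration about 60 µM downward; luminescence read.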
# * = called active by the depositor; ? = inconclusive; nt = no result shown; [ ] = remark or other dose. The call rests on the fitted dose curve; in most records, active means well fitted curve in the direction sought with a large enough effect; inconclusive means small, poorly fitted or top-dose-only effect, or another doubt; inactive means no such curve, though single readings can be large; an effect the other way counts as inactive or inconclusive. Potency means the concentration at half of the fitted maximal effect.
SMILES,SMN2 splice up,NPC1 prom act,KinaseGlo FLuc,ELG1 genotox,Rab9 promoter act,FLuc modulator
O=C(NC1CC(=O)N(c2ccc(F)cc2)C1)C(c1ccccc1)c1ccccc1 (configuration not stated),nt,nt,nt,nt,nt,-3%
C/C(=N\NC(=O)COc1ccccc1[N+](=O)[O-])c1cccs1,25µM*,?,0%,?,3.2µM*,24µM*
O=C1/C(=C/c2ccco2)CCc2ccccc21,?,4µM*,?,7.3µM*,?,2.1µM*
Cc1ccc(Nc2ncccc2C(N)=O)cc1[N+](=O)[O-],14µM*,?,-1%,?,3.5µM*,12µM*
O=C(CCOc1ccccc1)Nc1ccccc1,-8%,20%,6%,10%,16%,?
CCCOc1ccc(CNC(=O)CCCn2nc(C)c3sc4ccccc4c3c2=O)cc1,nt,nt,nt,nt,nt,7.6µM*
CC(C)COc1ccc(C(=O)N(Cc2ccc(N(C)C)cc2)Cc2ccco2)cc1,-12%,nt,nt,nt,nt,0%
CC(C)(C)c1ccc(C(=O)c2c[nH]c(C(=O)NCc3cccnc3)c2)cc1,-6%,17%,8%,-5%,24%,7.6µM*
CN(C)c1ccc(/C=N/NC(=O)CNC(=O)c2ccc3c(c2)OCCO3)cc1,-10%,-6%,6%,17%,-7%,?
O=c1c2c3c(sc2nc2n1CCCC2)CCCCC3,3%,16%,-6%,?,11%,24µM*
Cc1ccc(C(=O)N/C(=C\c2ccccc2)C(=O)OCc2ccccc2)cc1,20µM*,?,0%,?,?,15µM*
O=C(COC(=O)c1cccs1)Nc1nc(-c2ccccc2)cs1,nt,6%,nt,2%,20%,-7%
O=C(Nc1nc2ccccc2s1)c1ccc(F)cc1,nt,0.71µM*,-10%,2.6µM*,0.32µM*,1.1µM*
CCC(=O)c1ccc(N2CCCC2)c(F)c1,12%,9%,1%,12%,29%,17µM*
Cc1ccc(CSc2ccc3nnc(CCNS(=O)(=O)c4ccc(C)cc4)n3n2)cc1,nt,nt,nt,nt,nt,-3%
Cc1cc(C)n(CC(C)NC(=O)CCc2nnc(CCc3ccccc3)o2)n1 (configuration not stated),nt,0%,3%,4%,16%,-2%
COc1ccc(-c2nnc(NC(=O)c3ccc(F)cc3)o2)cc1,-30%,-8%,2%,1%,-9%,1%
O=C(CSc1ccc(Cl)cc1)N1CCOCC1,6%,2%,2%,10%,25%,3%[2.3 µM]
COc1ccc(C(=O)Nc2ccc(-c3nc4cc(C)ccc4o3)c(O)c2)cc1,1%,nt,nt,nt,nt,-3%
Cc1ccc(O)c(-c2n[nH]c3c2C(c2ccccc2F)N(Cc2ccco2)C3=O)c1 (configuration not stated),4%,nt,nt,nt,nt,-12%
Cc1ccc(N(CC(=O)Nc2ccc(Br)c(C)c2)S(=O)(=O)c2cccs2)cc1,-13%,nt,nt,nt,nt,0%
O=C(/C=C/c1cccs1)Nc1scc(-c2ccccc2)c1C(=O)O,11µM*,1.4µM*,-12%,?,1.1µM*,3.8µM*
O=C(c1cnc(N2CCOCC2)c2ccccc12)N1CCN(c2ccccc2)CC1,nt,nt,nt,nt,nt,0%
CCc1ccc(CNC(=O)c2ccc3c(c2)c(C)c(C)n3Cc2ccccc2)cc1,nt,nt,nt,nt,nt,-7%
Cc1ccc(-c2cc(C(=O)N3N=C(C(F)F)CC3(O)C(F)F)c3ccccc3n2)cc1C (configuration not stated),8%,16%,0%,-3%,1%,7.6µM*
SMILES,SMN2 splice up,NPC1 prom act,KinaseGlo FLuc,ELG1 genotox,Rab9 promoter act,FLuc modulator
Nc1nc(Nc2ccccc2F)sc1C(=O)c1ccccc1,nt,?,nt,?,0.71µM*,6µM*
Nc1nc(-c2cc3ccccc3o2)cs1,nt,2.2µM*,nt,?,2µM*,4.3µM*
COc1ccc(CCNC(=O)c2n[nH]c3ccccc23)cc1,24%,17%,0%,0%,21%,21µM*
COC(=O)c1cccc(COC(=O)c2ccc(N(C)C)cc2)c1,?,25%,7%,3%,?,?
O=C(Cc1ccccc1F)Nc1nc(-c2ccc(F)cc2)cs1,nt,8%,nt,-14%,?,11µM*
N=C1[C@@H](O)[C@]2(I)c3ccccc3N3C(=N)[C@H](O)[C@@H]4c5ccccc5N1[C@@H]4[C@@H]32,-4%[9.22 µM],nt,-3%[7.66 µM],nt,nt,nt
O=c1oc(Nc2cccc(F)c2)nc2ccccc12,?,2.2µM*,0%,18µM*,2.2µM*,?
COc1cc(/C=C2\Oc3cc(O)ccc3C2=O)ccc1O,nt,3.2µM*,nt,23µM*,4µM*,8.5µM*
Cc1ccc(Nc2nc(-c3ccccc3)c(CC(=O)O)s2)cc1,2%,2%,3%,?,13%,13µM*
COc1cccc(OCc2cc(C(=O)N(C)CCOc3ccc(C)cc3)no2)c1,nt,3.5µM*,nt,?,2.8µM*,13µM*
O=C(Cc1cccs1)Nc1ccccc1C(=O)O,10µM*,20%,-3%,?,?,15µM*
CC(=O)Nc1cccc(NC(=O)COc2ccc3c(c2)OCO3)c1,nt,5%,nt,9%,28%,9.5µM*
CC(=O)Nc1cc(C(=O)c2ccccc2)ccc1N1CCOCC1,-10%,1%,4%,-2%,1%,2%
O=C1c2ccccc2C(=O)C1(CO)c1ccc(OC(F)F)cc1,nt,?,nt,?,0.45µM*,0.95µM*
O=C(O)c1ccccc1COc1ccccc1Cl,26%,4%,-2%,12%,0%,15µM*
O=C(Nc1nc2ccccc2s1)NC1CCCCC1,nt,1.4µM*,-2%,?,0.63µM*,1.9µM*
COc1cc(Cl)ccc1OCc1cc(C(=O)N2CCC(N(C)C)C2)no1 (configuration not stated),nt,1%,nt,4%,-3%,-17%
COc1cc(/C=N/NC(=O)c2cccc([N+](=O)[O-])c2)cc(OC)c1O,1%,-3%,-2%,-1%,-4%,-14%
COc1ccccc1N1CCN(C(=O)CSc2nc(-c3ccc(C(C)C)cc3)no2)CC1,nt,nt,nt,nt,nt,2.1µM*
Nc1ccc2oc(-c3ccccc3Cl)cc(=O)c2c1O,11µM*,3.2µM*,-4%[39.9 µM],16µM*,4µM*,6.7µM*
Cc1cc(=O)oc2cc(NC(=O)c3cc(F)ccc3F)ccc12,nt,?,nt,?,2.5µM*,3%
